This is an account of results in PubChem BioAssay (NCI).

Among the test systems are NCI-H23 lung; NCI-H226 lung; NCI-H322M lung; HOP-62 NSCLC; NCI-H460 lung; HOP-92 NSCLC; NCI-H522 lung; A549/ATCC NSCLC; 786-0 renal; COLO 205 colon; DU-145 prostate; MALME-3M melanoma; MDA-MB-231 breast; RXF 393 renal; SF-268 CNS; SF-295 CNS; SF-539 CNS; UACC-257 melanoma; M14 melanoma.
What all share (test): NCI-60 one-dose screen, 48 h (100 = growth as untreated, 0 = no growth, -100 = all killed)
Common to all, as to details: 10 µM unless noted

The panel holds about 83,000 compounds, 20% with a hit somewhere; the sample as a whole holds those more often.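 Cell lines were cultured in 96-well plates, exposed to a single compound concentration, and assessed for percent growth 48 hours later.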 A number with no mark means an inactive call. Active and inactive are the calls of the source. Rule for the calls: active = growth percent below 10; inactive = the rest.

Regarding `Nc1n[nH]c2cccc(C#Cc3cccc(NC(=O)c4cccc(C(F)(F)F)c4)c3)c12`, the growth with NCI-H23 lung is 39.5%; in the experiment with NCI-H226 lung, 44%; in the experiment on NCI-H322M lung it was 46.5%; in the experiment with HOP-62 NSCLC, 28.3%; with NCI-H460 lung, 40.3%; in the experiment with HOP-92 NSCLC, -4.2% (active). For the same compound, the growth in the experiment on NCI-H522 lung was 41.2%; with A549/ATCC NSCLC, 43.4%; in the experiment on 786-0 renal it was 23.1%; in the experiment on COLO 205 colon, 16.5%; with DU-145 prostate, 48.5%; in the experiment on MALME-3M melanoma, -0.658% (active). The growth in the experiment on MDA-MB-231 breast was 9.5% (active); in the experiment with RXF 393 renal, -13.7% (active); with SF-268 CNS, 32.7%; with SF-295 CNS, 50.3%; in the experiment with SF-539 CNS, -19.9% (active); in the experiment with UACC-257 melanoma, 50.3%. Also, the growth with M14 melanoma was 10.4%.

`Nc1nc(Cl)c2c(C(F)(F)F)cn(CC3CCNCC3)c2n1`: the growth was 47.5% with NCI-H23 lung; 111% with NCI-H226 lung; 100% with NCI-H322M lung; 103% in the experiment on HOP-62 NSCLC; 103% in the experiment with NCI-H460 lung; 57.9% in the experiment with HOP-92 NSCLC. Moreover, the growth in the experiment with NCI-H522 lung is 5.07% (active); in the experiment on A549/ATCC NSCLC it was 94.2%; in the experiment with 786-0 renal it was 95.5%; in the experiment on COLO 205 colon, 94%; in the experiment with DU-145 prostate, 109%; in the experiment on MALME-3M melanoma it was 101%. In addition, the growth was 54.2% with MDA-MB-231 breast; 52.9% in the experiment with RXF 393 renal; 96.2% with SF-268 CNS; 105% with SF-295 CNS; 107% in the experiment on SF-539 CNS; 83.8% in the experiment with UACC-257 melanoma. In the experiment with M14 melanoma, the growth was 57.3%.

With `COc1ccc(/C=N/C2=NNC(C)(c3ccccc3O)N2C(Cc2c[nH]c3ccccc23)C(=O)O)cc1` (stereo not drawn), the growth is 22.8% in the experiment on NCI-H23 lung; 53.2% in the experiment on NCI-H226 lung; 56.1% in the experiment with NCI-H322M lung; 32.7% in the experiment with HOP-62 NSCLC; 20.4% in the experiment with NCI-H460 lung; 2.13% (active) in the experiment with HOP-92 NSCLC. Besides, the growth in the experiment on NCI-H522 lung is 18.9%; in the experiment on A549/ATCC NSCLC, 42.5%; with 786-0 renal it was 58.3%; in the experiment with COLO 205 colon it was 8.42% (active); with DU-145 prostate, 58.9%; with MALME-3M melanoma it was 12.9%. In addition, the growth in the experiment on MDA-MB-231 breast was 28.8%; in the experiment on RXF 393 renal, 35.5%; in the experiment on SF-268 CNS it was 40.2%; in the experiment on SF-295 CNS, 35.3%; in the experiment with SF-539 CNS, 45.2%; with UACC-257 melanoma it was 23.5%. The growth in the experiment on M14 melanoma was 10.8%.

With `O=C(Cn1c2ccccc2c2ccncc21)N/N=C\c1ccc2ccccc2c1`, the growth in the experiment with NCI-H23 lung was 55%; with NCI-H226 lung, 31.9%; in the experiment with NCI-H322M lung it was 39.1%; with HOP-62 NSCLC, 19.8%; in the experiment with NCI-H460 lung, 5.42% (active); in the experiment with HOP-92 NSCLC, -7.39% (active). Further, the growth with NCI-H522 lung was 38%; in the experiment with A549/ATCC NSCLC it was -10.1% (active); in the experiment on 786-0 renal it was -3.98% (active); in the experiment on COLO 205 colon, 31.6%; in the experiment on DU-145 prostate, 9.11% (active); in the experiment on MALME-3M melanoma, 3.45% (active). Also, the growth with MDA-MB-231 breast was 5.36% (active); with RXF 393 renal it was 1.74% (active); with SF-268 CNS, 41.6%; in the experiment on SF-295 CNS, 28.7%; in the experiment with SF-539 CNS it was 27.6%; in the experiment with UACC-257 melanoma it was 59.7%. The growth in the experiment on M14 melanoma was 30.9%.

`CCOc1ccccc1C(=O)N1CCN(c2cc(Cl)cc(Cl)c2)CC1`: the growth in the experiment with NCI-H23 lung was 24.3%; in the experiment on NCI-H226 lung, 65.6%; with NCI-H322M lung it was 35%; in the experiment with HOP-62 NSCLC, 27.1%; in the experiment with NCI-H460 lung, 5.68% (active); in the experiment with HOP-92 NSCLC it was 18.2%. The growth was -6.41% (active) in the experiment with NCI-H522 lung; 19.3% in the experiment on A549/ATCC NSCLC; 14.5% in the experiment with 786-0 renal; -65.9% (active) in the experiment with COLO 205 colon; 8.76% (active) in the experiment on DU-145 prostate; 45.3% in the experiment on MALME-3M melanoma. For the same compound, the growth with MDA-MB-231 breast was 6.62% (active); in the experiment with RXF 393 renal it was 40.9%; in the experiment on SF-268 CNS, 30%; in the experiment with SF-295 CNS, 17.9%; in the experiment on SF-539 CNS, -4.39% (active); in the experiment with UACC-257 melanoma, 51.1%. In addition, the growth in the experiment on M14 melanoma is -23.3% (active).

As to `Nc1nc(Nc2ccc(OCc3cccc(F)c3)cc2)c2c(n1)[nH]c1ccc(O)cc12`, the growth was 6.71% (active) in the experiment with NCI-H23 lung; -56.2% (active) in the experiment with NCI-H226 lung; 3.43% (active) in the experiment on NCI-H322M lung; -17% (active) with HOP-62 NSCLC; -49.2% (active) in the experiment on NCI-H460 lung; -31.3% (active) with HOP-92 NSCLC. The growth in the experiment with NCI-H522 lung was -76.2% (active); with A549/ATCC NSCLC it was -27.1% (active); in the experiment with 786-0 renal, -96.6% (active); with COLO 205 colon, -77.5% (active); with DU-145 prostate, 10.4%; in the experiment on MALME-3M melanoma, -69.5% (active). The growth is -67.9% (active) with MDA-MB-231 breast; -76% (active) in the experiment on RXF 393 renal; -14.7% (active) in the experiment with SF-268 CNS; -69.2% (active) with SF-295 CNS; -84% (active) with SF-539 CNS; -31.2% (active) in the experiment on UACC-257 melanoma. Besides, the growth with M14 melanoma was -83% (active).

Take `OCc1cnccc1NC12CC3CC(CC(C3)C1)C2`: the growth with NCI-H23 lung is 102%; with NCI-H226 lung it was 95.4%; with NCI-H322M lung, 103%; with HOP-62 NSCLC, 101%; with NCI-H460 lung, 100%; with HOP-92 NSCLC, 86.2%. Besides, the growth was 86.1% with NCI-H522 lung; 96% with A549/ATCC NSCLC; 101% with 786-0 renal; 91.1% in the experiment with COLO 205 colon; 104% with DU-145 prostate; 99.4% in the experiment on MALME-3M melanoma. The growth with MDA-MB-231 breast is 97.6%; in the experiment on RXF 393 renal, 99.9%; in the experiment on SF-268 CNS, 98.3%; with SF-295 CNS, 102%; with SF-539 CNS, 108%; in the experiment with UACC-257 melanoma, 90%. Also, in the experiment with M14 melanoma, the growth is 100%.
